Where “and” joins values, the source holds several entries; their conditions need not be identical. Equal entries are not always repeated. Inconclusive results are not listed. More than one record can exist for a structure, and the calls need not agree. Calls of active or inactive are those of the source. Unless noted, calls follow the shape of the dose curve; as a rule, active = well fitted curve in the direction sought with a large enough effect in the repeat runs; inconclusive = weak or mixed curves; inactive = no such curve, though single readings can be large; an effect the other way counts as inactive or inconclusive.
Columns and labels:
[1] = qHTS assay to identify small molecule antagonists of the androgen receptor (AR) signaling pathway using the MDA cell line in the presence of 0.5 nM R1881 - cell viability counter screen (AID 1259242); also: nearly all actives have a fitted effect of over 45% in size
In short: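 Cytotoxicity toward MDA-kb2 cells is measured by CellTiter-Fluor live-cell protease fluorescence after 16 hr compound exposure at 37C in the presence of 0.5 nM R1881 stimulator.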

[2] = biological target: Estrogen receptor (Homo sapiens) (UniProt P03372); experiment: qHTS assay to identify small molecule antagonists of the estrogen receptor alpha (ER-alpha) signaling pathway using the BG1 cell line in the presence of 0.1 nM 17-beta-estradiol (AID 1259244); also: nearly all actives have a fitted effect of over 50% in size; also: potency is read from the fitted curve at half-maximal effect
Chain of Estrogen receptor (Homo sapiens) (P03372 whole entry, looked up): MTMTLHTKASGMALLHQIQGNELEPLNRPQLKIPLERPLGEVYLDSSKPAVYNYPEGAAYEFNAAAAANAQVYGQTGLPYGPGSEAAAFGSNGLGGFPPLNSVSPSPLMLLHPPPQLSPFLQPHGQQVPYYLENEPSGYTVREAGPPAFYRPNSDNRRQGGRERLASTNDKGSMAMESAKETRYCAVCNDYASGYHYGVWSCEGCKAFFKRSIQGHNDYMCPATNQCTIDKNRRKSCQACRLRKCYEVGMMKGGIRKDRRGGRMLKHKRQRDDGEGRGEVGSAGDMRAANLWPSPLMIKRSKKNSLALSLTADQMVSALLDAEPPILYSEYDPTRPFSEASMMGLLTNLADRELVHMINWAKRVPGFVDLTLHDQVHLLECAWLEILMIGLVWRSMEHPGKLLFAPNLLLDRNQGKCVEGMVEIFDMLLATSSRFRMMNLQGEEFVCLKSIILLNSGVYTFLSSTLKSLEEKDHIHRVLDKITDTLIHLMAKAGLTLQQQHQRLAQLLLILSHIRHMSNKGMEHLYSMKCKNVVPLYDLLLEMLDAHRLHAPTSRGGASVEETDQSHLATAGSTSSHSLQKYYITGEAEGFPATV
In short: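 After 5 days in hormone-depleted medium (charcoal-stripped serum, no phenol red), VM7Luc4E2 cells were seeded, incubated 24 h, then co-treated with compound and 0.1 nM (final) estradiol for 22 h before luminescence detection.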

[3] = qHTS assay to identify small molecule HDAC inhibitors (AID 1259364); also: nearly all actives have a fitted effect of over 45% in size; also: potency is read from the fitted curve at half-maximal effect
In short: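 Homogeneous cell-based luminescent assay of endogenous class I/II HDAC activity; HCT-116 cells, 2 h compound exposure, 30 min HDAC-Glo development at RT.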

[4] = qHTS assay to identify small molecule HDAC inhibitors - cell viability counter screen (AID 1259365); also: series mostly up to about 92 µM; nearly all actives have a fitted effect of over 50% in size
In short: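 To flag cytotoxic hits, 1,500 wild-type HCT-116 cells per well, plated the day before, receive test compounds for 2hr at 37 C before CellTiter-Glo reagent and a luminescence read.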

[5] = qHTS assay to identify small molecule agonists of the sonic hedgehog signaling (Shh) pathway - cell viability counter screen (AID 1259366); also: nearly all actives have a fitted effect of over 50% in size
In short: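 Fluorescence from CellTiter-Fluor reports live cells in this counter screen. NIH/3T3-derived Gli1-Luc reporter cells receive test compounds for 24hr at 37C; reagent goes in at 23hr.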

[6] = qHTS assay to identify small molecule antagonists of the sonic hedgehog signaling (Shh) pathway - cell viability counter screen (AID 1259367); also: nearly all actives have a fitted effect of over 55% in size
In short: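 NIH/3T3-derived Gli1-Luc reporter cells (2,000 per well) rested 4 hr at 37 C, then received DMSO compounds plus conditioned medium. After 23 hr of treatment, CellTiter-Fluor was added for 1 hr at 37C and fluorescence read.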

[7] = qHTS assay to identify small molecule antagonists of the sonic hedgehog signaling (Shh) pathway (AID 1259369; calls by dose curve; also: nearly all actives have a fitted effect of over 45% in size; also: potency is read from the fitted curve at half-maximal effect)
In short: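 Inhibition of Shh signalling is measured as reduced Gli1-response-element firefly luciferase output in an NIH/3T3-derived stable reporter clone stimulated with conditioned medium for 24hr.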

[8] = biological target: Estrogen receptor beta (Homo sapiens) (UniProt Q92731); experiment: qHTS assay to identify small molecule agonists of the estrogen receptor beta (ER-beta) signaling pathway (AID 1259377; active = well fitted activation curve with a large enough effect in the signal ratio in the repeat runs, not every such curve was filed as active; the % refers to the signal ratio)
Chain of Estrogen receptor beta (Homo sapiens) (Q92731 whole entry, looked up): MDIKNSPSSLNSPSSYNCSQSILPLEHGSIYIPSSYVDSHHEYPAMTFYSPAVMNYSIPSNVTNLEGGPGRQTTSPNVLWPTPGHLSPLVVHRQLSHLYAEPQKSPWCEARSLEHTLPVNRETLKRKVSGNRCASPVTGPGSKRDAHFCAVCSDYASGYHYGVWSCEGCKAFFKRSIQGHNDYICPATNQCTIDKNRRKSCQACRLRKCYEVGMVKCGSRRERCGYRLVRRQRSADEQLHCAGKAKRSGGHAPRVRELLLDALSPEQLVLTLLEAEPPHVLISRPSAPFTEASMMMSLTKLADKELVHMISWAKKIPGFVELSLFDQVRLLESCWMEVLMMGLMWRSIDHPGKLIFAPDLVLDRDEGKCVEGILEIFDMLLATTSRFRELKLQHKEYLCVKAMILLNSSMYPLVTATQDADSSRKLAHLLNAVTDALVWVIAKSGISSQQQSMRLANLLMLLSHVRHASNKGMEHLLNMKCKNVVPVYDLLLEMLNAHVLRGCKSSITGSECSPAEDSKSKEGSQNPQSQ
In short: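 Screening used GripTite ER-beta-UAS-bla cells held in 2% charcoal-stripped FBS medium. After overnight (16 hr) compound incubation at 37C, beta-lactamase activity was detected with a FRET substrate by fluorescence.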

[9] = qHTS assay to identify small molecule agonists of the sonic hedgehog signaling (Shh) pathway (AID 1259368; calls by dose curve;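 also: NIH/3T3-derived 3T3Gli1-Luc cells carrying a stable Gli1-driven firefly luciferase reporter; series mostly up to about 92 µM; nearly all actives have a fitted effect of over 15% in size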)
In short: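 Steps: seed 3T3 Gli1-Luc cells, incubate 4 hr at 37 C, pin-transfer compounds in DMSO alongside a positive control, incubate 24 hr, add luciferase detection reagent, wait 30 min at room temperature, read luminescence.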

Measured: Potency

C=C(C)C(=O)OCCC[Si](OC)(OC)OC
not listed: [9]
inactive: all other assays above

Cc1cc(NS(=O)(=O)c2ccc(N)cc2)no1
not listed: [2]
inactive: all other assays above

CC1=C(CC(=O)O)c2cc(F)ccc2/C1=C\c1ccc(S(C)=O)cc1 (configuration not stated)
not listed: [2]
inactive: all other assays above

CC(C)n1c(/C=C/[C@@H](O)C[C@@H](O)CC(=O)O)c(-c2ccc(F)cc2)c2ccccc21
not listed: [2] | [7] | [8]
inactive: all other assays above

CCOC(=O)C1OC1c1ccccc1 (configuration not stated)
active: [3] 49.5 µM
not listed: [2] | [8]
inactive: all other assays above

CC(=O)[C@@]1(O)CC[C@H]2[C@@H]3CCC4=CC(=O)CC[C@]4(C)[C@H]3CC[C@@]21C
not listed: [2]
inactive: all other assays above

CC1(C)CC(N=C=O)CC(C)(CN=C=O)C1 (configuration not stated)
not listed: [2] | [8]
inactive: all other assays above

CCCCCCCCC
not listed: [9]
inactive: all other assays above

CC(=O)Nc1ccc(C(=O)O)cc1
not listed: [2]
inactive: all other assays above

CCc1ccccc1O
19.2 µM (active) and inactive: [2]
not listed: [9]
inactive: all other assays above

CCCCC/C=C\C/C=C\CCCCCCCC(=O)OC
inactive and 24.3 µM (active): [7]
not listed: [2]
inactive: all other assays above

COC(=O)c1ccccc1O
not listed: [2]
inactive: all other assays above

CCCCCCCCCCCCOCC1CO1 (configuration not stated)
not listed: [9]
inactive: all other assays above

CCCCCCOC(C)=O
not listed: [2] | [8]
inactive: all other assays above

Source: PubChem BioAssay (Tox21)
